Measured values as given in PubChem BioAssay (NCI).
Compounds without any hit were thinned out: in the full panel of roughly 79,000, 15% have a hit. No stated cut-off is given here; in the data, active means growth inhibition above about 70%; inactive means the rest.

What was measured:
[1] = NCI Yeast Anticancer Drug Screen. Data for the rad50 strain (AID 155);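 further: 0% = growth of vehicle-only cultures of the same strain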; settings: S. cerevisiae rad50 strain growth inhibition; at 50.0 µM; stronger effect = higher value
Method in brief: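 Vehicle-treated cultures provide the reference for the growth inhibition reported for compound-exposed, repair-deficient yeast.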

[2] = NCI Yeast Anticancer Drug Screen. Data for the mec2-1 strain (AID 157); settings: S. cerevisiae mec2-1 strain, at 50.0 µM, stronger effect = higher value
Method in brief: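 Readout is yeast growth inhibition, normalised to vehicle-treated controls, in the mec2-1 strain exposed to compound.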

[3] = NCI Yeast Anticancer Drug Screen. Data for the sgs1 mgt1 strain (AID 161);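 further: 0% = growth of cultures given vehicle only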; settings: S. cerevisiae sgs1 mgt1 strain, at 50.0 µM, stronger effect = higher value
Method in brief: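 Percent growth inhibition was derived by comparing compound-exposed mutant yeast with vehicle-exposed cultures. The strain carries alterations in DNA damage repair.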

[4] = NCI Yeast Anticancer Drug Screen. Data for the cln2 rad14 strain (AID 165);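 further: 0% = growth equal to vehicle treated cultures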; settings: S. cerevisiae cln2 rad14 strain, at 50.0 µM, stronger effect = higher value
Method in brief: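 Relative to vehicle controls, growth inhibition of compound-treated cln2 rad14 yeast was recorded.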

[5] = NCI Yeast Anticancer Drug Screen. Data for the bub3 strain (AID 167); settings: S. cerevisiae bub3 mutant strain, at 50.0 µM, stronger effect = higher value
Method in brief: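 Mutant yeast screening strain plus compound; vehicle-treated cultures serve as the 0% inhibition reference.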

[6] = NCI Yeast Anticancer Drug Screen. Data for the mlh1 rad18 strain (AID 175); settings: S. cerevisiae mlh1 rad18 strain growth inhibition; at 50.0 µM; stronger effect = higher value
Method in brief: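 Test agents were incubated with a yeast strain of defined genotype (DNA damage repair defect). Inhibition of growth was derived by comparison with vehicle-exposed cultures.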

Measured: growth inhibition

CC1(C)N=C(c2ccccc2)SC1(C)C
inactive: [1] -13.6% | [2] -12.2% | [3] -21.8% | [4] -49.4% | [5] 1.65% | [6] -36.5%

CCc1c(Sc2ccccn2)n(COCc2ccccc2)c(=O)[nH]c1=O
inactive: [1] -14.5% | [2] -4.4% | [3] -24.9% | [4] -16.4% | [5] -17.8% | [6] -16.1%

CCCCCSc1nc2c([nH]1)c(=O)n(C)c(=S)n2C
inactive: [1] 14.5% | [2] -6.35% | [3] 1.95% | [4] -8.8% | [5] 0.6% | [6] -15.6%

Cc1c(Cl)cccc1NC(=O)Nc1ccccc1F
inactive: [1] 14.2% | [2] 7.65% | [3] 15.2% | [4] 19.2% | [5] 28.4% | [6] 17.4%

CNC(=O)n1c(N)nc(-c2ccccc2)c1-c1ccccc1
inactive: [1] 14.3% | [2] 4.55% | [3] 18.4% | [4] 1.7% | [5] -22.1% | [6] -46.9%

S=C(SCc1c(Cl)cccc1Cl)N1CCSCC1
inactive: [1] -13.9% | [2] -14.2% | [3] 23.1% | [4] -6.85% | [5] 53% | [6] 0.6%

O=C(NCC(C(=O)OCc1ccccc1)C(=O)OCc1ccccc1)OCc1ccccc1
inactive: [1] -8.9% | [2] -13.8% | [3] 1.55% | [4] -14.1% | [5] -24.4% | [6] -12.3%

COc1cc(C(=O)n2ncc(C(C)=O)c2C)cc(OC)c1OC
inactive: [1] -3.75% | [2] -17.5% | [3] 12.9% | [4] 10.9% | [5] 0.3% | [6] 8.45%

CCCC(=O)OC(CCC1CCCO1)CCC1CCCO1 (stereo unspecified)
inactive: [1] 0.3% | [2] -14.9% | [3] 10.4% | [4] 23.9% | [5] -6.35% | [6] 19.6%

CCCCCCCCCCc1c2nc(c(CCCCCCCCCC)c3ccc([nH]3)c(CCCCCCCCCC)c3ccc([nH]3)c(CCCCCCCCCC)c3nc1C=C3)C=C2
inactive: [1] -18.1% | [2] -11.9% | [3] -5.95% | [4] 23.4% | [5] 6% | [6] -63.7%

COC(=O)[C@H]1[C@H]2C[C@@H]3c4[nH]c5ccccc5c4CCN3C[C@H]2C[C@@H](O)[C@@H]1OC(=O)c1cc(OC)c(OC)c(OC)c1
inactive: [1] 23.1% | [2] -1.35% | [3] 19.4% | [4] 8.75% | [5] 21% | [6] 20.9%

O=C(NN1C(=O)CSC1c1ccc(F)cc1)c1ccncc1 (stereo unspecified)
inactive: [1] -4.2% | [2] 1.1% | [3] 4.15% | [4] -6.75% | [5] 7.95% | [6] 11.8%

Cc1ccc2cc(N(C)C)ccc2[n+]1C
inactive: [1] 29.9% | [2] 24.1% | [3] 39.9% | [4] 34.4% | [5] 22.2% | [6] 30.8%

C=CCc1cc(C(C)=O)ccc1O
inactive: [1] 2.75% | [2] -14.5% | [3] -9.75% | [4] -19.2% | [5] -8.95% | [6] -11.7%

CC(C)(S(=O)(=O)Oc1ccccc1)S(=O)(=O)Oc1ccccc1
inactive: [1] 1.6% | [2] 9.95% | [3] -15.4% | [4] -16.9% | [5] 49.8% | [6] 16.6%

CCC12OC3(CC)C4C(=O)OC1C1(CC)OC4(CC)C3C(=O)OC21
inactive: [1] -13.7% | [2] -5.6% | [3] 4.85% | [4] -5.75% | [5] 0.8% | [6] 13.3%

Cc1ccccc1NCC(C)O (stereo unspecified)
inactive: [1] -3.05% | [2] 6.15% | [3] -5.9% | [4] -84.5% | [5] -20.4% | [6] -32%

BrCCCOc1ccccc1
inactive: [1] -23.7% | [2] -32.8% | [3] -5.65% | [4] -2.9% | [5] -2.4% | [6] 0.7%

NC(=O)/C=C/C(N)=O
inactive: [1] 13.6% | [2] -9.45% | [3] -16.7% | [4] -13.5% | [5] -5.05% | [6] 2.7%

C(=C\c1nc2ncccn2n1)/c1ccccc1
inactive: [1] 16.4% | [2] -2.75% | [3] 6.55% | [4] -20.9% | [5] 4.6% | [6] -14.3%

C#CCN1CCCC1
inactive: [1] -9.4% | [2] -4.35% | [3] -11% | [4] 22.1% | [5] 27.7% | [6] 10.2%

COc1ccccc1/C=C1/C(=O)ON=C1C
inactive: [1] 0.05% | [2] -21.1% | [3] -11.9% | [4] 9.6% | [5] -17.1% | [6] -18.5%

Cc1cccc(C(O)(c2cccc(C)c2)C2(O)CCCCC2)c1
inactive: [1] -9.45% | [2] -0.45% | [3] -0.9% | [4] 21.2% | [5] 1% | [6] 6.9%

O=C1C(c2ccccc2Cl)[C@H]2CC=C[C@H]2N1O (stereo partly specified)
inactive: [1] -26.1% | [2] -39.2% | [3] -8.4% | [4] 6.65% | [5] -21.6% | [6] -5.35%

Cc1cccc2c1Oc1ccccc1C2NC(=O)c1ccc([N+](=O)[O-])cc1 (stereo unspecified)
inactive: [1] -19.4% | [2] -15.4% | [3] -34.5% | [4] -0.9% | [5] -23.4% | [6] -18%

CCc1nc(N)nc(N)c1-c1ccc(Cl)c(S(=O)(=O)O)c1
inactive: [1] -27.1% | [2] -26.1% | [3] -9.8% | [4] -13.4% | [5] -15.1% | [6] 1.85%

CC1(CCC(=O)c2ccc3c(c2)OCO3)OCCO1
inactive: [1] 31.8% | [2] 8.95% | [3] 23.4% | [4] 14% | [5] 24.6% | [6] 26.9%

C=CCNC(=O)OCCCl
inactive: [1] 6% | [2] -1.45% | [3] -9.6% | [4] 5.95% | [5] -4.5% | [6] 15.1%

NC(N)=N/N=C/C(=N\N=C(N)N)C(O)CO (stereo unspecified)
inactive: [1] 28.9% | [2] -4.45% | [3] 1.85% | [4] 2.4% | [5] 4.85% | [6] -9.1%

CCc1[nH]nc(-c2n[nH]c(CC)c2C)c1C
inactive: [1] -66.8% | [2] -24.9% | [3] -20.1% | [4] -26.4% | [5] -13.7% | [6] -9.3%

CC(S)c1ccccc1 (stereo unspecified)
inactive: [1] 6.4% | [2] -0.55% | [3] 13.2% | [4] 11.9% | [5] 25.7% | [6] 14.4%

O=C(O)c1c[n+]([O-])ccc1Cl
inactive: [1] 12.8% | [2] -0.9% | [3] -8% | [4] -42% | [5] -8.2% | [6] 27.1%

COc1cc(/C=C2\C(=O)N(C(=O)c3ccc(NC(C)=O)cc3)N=C2C)ccc1O
inactive: [1] -44.7% | [2] -41.1% | [3] -68.8% | [4] -40.4% | [5] -51% | [6] -64%

Clc1cnc(Oc2ccccc2)c2ccccc12
inactive: [1] 2.3% | [2] -22.2% | [3] -10.2% | [4] -37.4% | [5] -1.5% | [6] -9.35%

Clc1ccccc1CSc1cnnc(SCc2ccccc2Cl)c1SCc1ccccc1Cl
inactive: [1] -0.1% | [2] 13.3% | [3] 6.4% | [4] 22.9% | [5] 10.7% | [6] 27.6%

O=c1cc(-c2ccc3c(c2)OCO3)oc2ccccc12
inactive: [1] 20.4% | [2] 1.8% | [3] 6% | [4] -2.35% | [5] -5.25% | [6] -3.8%

CC(=O)NC1C(O)C(O)C(CO)OC1n1ncc(=O)[nH]c1=O (stereo unspecified)
inactive: [1] 13.1% | [2] 22.8% | [3] -14.2% | [4] -18.9% | [5] -20.4% | [6] -37.9%

Cc1cc(Br)cc2c1NC(=O)C(C)C2C (stereo unspecified)
inactive: [1] -2.95% | [2] 12.7% | [3] -24.6% | [4] -8.95% | [5] -3.35% | [6] 1.1%

O=C(O)C1CC(O)c2ccccc2C1c1ccccc1 (stereo unspecified)
inactive: [1] -2.65% | [2] -1.15% | [3] -11.4% | [4] 22.6% | [5] 5.1% | [6] -17.3%

CCCCCNC(=O)c1ccc([N+](=O)[O-])cc1
inactive: [1] 7.35% | [2] -1.75% | [3] 3.75% | [4] 4.85% | [5] -1% | [6] 13.9%

O=C(/C=C/c1ccccc1)SCc1ccccc1
inactive: [1] -2.9% | [2] 14% | [3] 11.2% | [4] -2.1% | [5] -4.75% | [6] 2.35%
